Results filed as inconclusive are left out. Values without a mark were called inactive. Calls of active or inactive are those of the source. Calls come from the whole dose curve; as a rule, active = well fitted inhibition curve with a large enough effect; inconclusive = small, poorly fitted or top-dose-only effect; inactive = no such curve, though single readings can be large or run the other way.

The test system of this assay is zebrafish Abcb4 (ABCB1 homolog). Nature of the assay: qHTS for characterization and localization of zebrafish homologs of the human ABCB1 multidrug transporter: ABCB4 transfected cells. The settings on record: CellTiter-Glo viability luminescence, 72 h; series mostly up to 46.1 µM; activity change, negative = inhibition: at the top concentration. From the text:
The zebrafish has emerged as a potential model to study the blood-brain barrier (BBB) given its similarities with mammalian systems. However, little information has been available with regard to homologous ATP-binding cassette transporters expressed at the zebrafish BBB. Two transporters that are highly expressed at the human BBB are P-glycoprotein (P-gp, encoded by the ABCB1 gene) and ABCG2 (encoded by the ABCG2 gene). In this study, we focus on characterization of P-gp homologs in the zebrafish, which has two genes that are homologous to human ABCB1 - abcb4 and abcb5. We generated stably-transfected cell lines to determine their substrate specificities. […] Zebrafish abcb4 also colocalized with claudin 5 expression in brain endothelial cells.
A high-throughput screen was performed as previously described on empty vector transfected cells, P-gp-overexpressing MDR-19 cells and cells transfected with full-length zebrafish abcb4 (ZF Abcb4) or abcb5 (ZF Abcb5). Briefly, cells were plated into 1536-well plates at a density of 500 cells/well in 5 uL media. P-gp substrate compounds (approximately 90) selected from our previous study were then added at varying concentrations using a 1536-head pin tool (Kalypsis, San Diego, CA) and plates were incubated at 37C in 5% CO2 for 72 h. CellTiter-Glo reagent (Promega) was dispensed into the wells, incubated for 5 min and luminescence was read on a ViewLux instrument (Perkin-Elmer).
Cytotoxic compounds were defined as those that yielded a curve class of -1.1, -1.2, -2.1, -2.2, -2.3, or -2.4, a maximum response of >50% and an AC50 of < 10 uM. All compounds from screening analysis were tested in Vector (empty vector control), MDR-19 (P-gp overexpressing), zebrafish abcb4 (ZF Abcb4) and abcb5 (ZF Abcb5) expression cell lines.
1. Tobie D Lee, Olivia W Lee, Kyle R Brimacombe, Lu Chen, Rajarshi Guha, Sabrina Lusvarghi, Bethilehem G Tebase, Carleen Klumpp-Thomas, Robert W Robey, Suresh V Ambudkar, Min Shen, Michael M Gottesman, Matthew D Hall. A High-Throughput Screen of a Library of Therapeutics Identifies Cytotoxic Substrates of P-glycoprotein. Mol Pharmacol. 2019, Nov;96(5):629-640.
`Cc1[nH]c2ccccc2c1CCNCc1ccc(/C=C/C(=O)NO)cc1`: the Potency was 2960 nM (active).

`COC(C(=O)N1Cc2[nH]nc(NC(=O)c3ccc(N4CCN(C)CC4)cc3)c2C1)c1ccccc1` (stereo unspecified): the “activity change, negative = inhibition” value was -3.58%. For the compound `CC(=O)C1(O)Cc2c(O)c3c(c(O)c2C(OC2CC(N)C(O)C(C)O2)C1)C(=O)c1c(O)cccc1C3=O` (stereo unspecified), the Potency was 526 nM (active). On to `CC(C)C[C@H](NC(=O)[C@@H](NC(=O)c1cccc(-c2ccccc2)n1)[C@@H](C)O)B(O)O`, for which the Potency was 662 nM (active). As to `CN(C)C/C=C/C(=O)Nc1cccc(C(=O)Nc2ccc(Nc3nccc(-c4cccnc4)n3)cc2)c1`, the “activity change, negative = inhibition” value is -2.48%. For `Cc1ccc(C(=O)N(CCCN)[C@@H](c2oc3cc(Cl)ccc3c(=O)c2Cc2ccccc2)C(C)C)cc1`, the Potency was 20900 nM (active). On to `COc1cc2ncn(-c3cc(OCc4ccccc4C(F)(F)F)c(C(N)=O)s3)c2cc1OC`, for which the Potency is 19100 nM (active). Same read-out and setting: as for `CC(=O)O[C@@H]1C[C@H](O)[C@@]23CO[C@@H](O)C1(C)[C@@H]2C[C@@H](O)[C@]1(C)[C@@H]3C(=O)[C@H](OC(C)=O)[C@@]2(C)[C@H](c3ccoc3)C[C@H]3O[C@]321`, the figure is 2960 nM (active). Regarding `CCN1CCN(Cc2ccc(NC(=O)Nc3ccc(Oc4cc(NC)ncn4)cc3)cc2C(F)(F)F)CC1`, the “activity change, negative = inhibition” value was 3.35%.

In the case of `COCCn1c2c([n+](Cc3cnccn3)c1C)C(=O)c1ccccc1C2=O`, the “activity change, negative = inhibition” value was -7.01%. Take `CC[C@@]1([C@@H]2O[C@@H]([C@H]3O[C@@](O)(CO)[C@H](C)C[C@@H]3C)C[C@@H]2C)CC[C@H]([C@]2(C)CC[C@]3(C[C@H](O)[C@@H](C)[C@@H]([C@@H](C)[C@@H](OC)[C@H](C)C(=O)O)O3)O2)O1`: the Potency is 1050 nM (active).
